# Screening results: PubChem BioAssay, several laboratories
# NLRP3 yeast inh: NALP3 inhibition in yeast; Yeast reconstituted NLRP3/ASC/caspase-1, beta-gal luminescence, 24 h; inhibition, % at 10 µM; 330,000 compounds, 0.39% hits; AID 2825;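 active = inhibition of 50% or more; inactive = inhibition below 50%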;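 note: plate controls were induced DMSO wells for no effect and uninduced yeast grown without galactose for full effect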
# tim23-1 inh: inhibits growth of tim23-1 mutant yeast. S. cerevisiae tim23-1 growth, BacTiter-Glo luminescence, 24 h. inhibition, % at 20 µM. 330,000 compounds, 1.3% hits. AID 463212;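 active = growth inhibition of the mutant yeast at or above 50%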;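 note: temperature-sensitive mutant grown at 25 °C; plate controls were DMSO-treated mutant yeast for no effect and medium wells lacking yeast for full effect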
# TIM10 inh: inhibits growth of TIM10 yeast strain | S. cerevisiae TIM10 strain growth, BacTiter-Glo luminescence, 24 h | inhibition, % at 10 µM | 330,000 compounds, 1.4% hits;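 active = inhibition of 40% or more at the single tested concentration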;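 note: wild-type TIM10 isogenic control strain grown at permissive 25 °C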
# tim10-1 inh: growth inhibitors of tim10-1 mutant yeast; S. cerevisiae tim10-1 ts strain growth, BacTiter-Glo, 24 h; inhibition, % at 20 µM; 330,000 compounds, 2.2% hits; AID 463190;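 active = inhibition of at least 40%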;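 note: mutant grown at 25 °C; 0% = DMSO wells with yeast and 100% = wells holding no yeast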
# NALP1 yeast inh: blocks the NALP1 inflammasome reconstituted in yeast | S. cerevisiae NALP1/ASC/caspase-1 growth, X-gal OD620, 72 h | inhibition, % at 10 µM | 280,000 compounds, 0.61% hits; in the data active = inhibition mostly above about 24%, no sharp cut-off; inactive = mostly below about 32%
# PfHsp90 yeast 2: growth inhibition of yeast expressing Plasmodium Hsp90 | S. cerevisiae expressing PfHsp90, BacTiter-Glo ATP, 48 h; yeast lacking PDR1 and PDR3 efflux regulators | inhibition, % at 9.4 µM | 310,000 compounds, 0.32% hits | AID 504621;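 active = every replicate shows inhibition above about 80%, whatever the replicate mean, limit read from the data; inconclusive = mean inhibition reaches the set limit but some replicate falls short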;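 note: 0% = DMSO neutral controls and 100% = 20 µM radicicol positive controls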
# tim10-1 confirm: tim10-1 yeast growth inhibition, confirmed. AID 463213. S. cerevisiae tim10-1 ts strain growth, BacTiter-Glo, 24 h. shares compounds with tim10-1 inh. 7,400 compounds, 56% hits. inhibition, % at 20 µM;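 active = inhibition of yeast growth at or above a set limit in either of two repeat tests at 20 µM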;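 note: tim10-1 mutant grown at permissive 25 °C to find synthetic lethal compounds; 0% = DMSO yeast wells and 100% = medium wells without yeast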
# tim10 confirm: confirmation of TIM10 yeast growth inhibitors | 4,600 compounds, 63% hits | inhibition, % at 10 µM | S. cerevisiae tim10 strain growth, BacTiter-Glo luminescence, 24 h | AID 463215 | shares compounds with TIM10 inh;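 active = inhibition of yeast growth at or above a set limit in either of two replicates at 10 µM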;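 note: this counterscreen used the strain with wild-type TIM10; 0% = yeast with DMSO and 100% = medium wells lacking yeast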
# The depositor's hits bear a star; u = inconclusive; x = no result given. A selection: hits, their analogues and other compounds. The true share with any hit is near 4.1%.
SMILES,NLRP3 yeast inh,tim23-1 inh,TIM10 inh,tim10-1 inh,NALP1 yeast inh,PfHsp90 yeast 2,tim10-1 confirm,tim10 confirm
Oc1ccccc1CN1CCC(C(O)(c2ccccc2)c2ccccc2)CC1,11,19,51*,43*,36,22,36*,41*
CCc1ccc(NC2=CC(=O)CC(c3ccco3)C2)cc1 (centres undefined),-4,37,41*,42*,13,8,26,16
CCN(CC)CCNC(Cc1ccccc1)c1cccc(OC)c1 (centres undefined),x,x,x,x,x,-10,x,x
O=C(NNC1=C(C(=O)C(F)(F)F)CCC1)c1ccc(Cl)cc1,12,50,41*,53*,-6,122*,-16,40*
O=C(NC1CCCC1)C(c1ccccn1)N(Cc1ccccc1F)C(=O)c1csnn1 (centres undefined),5,10,-3,24,11,-7,x,x
O=C(CCc1ccc(Oc2cc([N+](=O)[O-])cc([N+](=O)[O-])c2)cc1)NC1CCCC1,0,27,36,37,4,6,x,x
Cn1c(=O)c2nc(-c3ccccc3)oc2c2ccccc21,26,49,59*,55*,6,x,48*,68*
COc1cccc2c1-c1c(O)cccc1C2=O,22,17,-18,-2,18,2,x,x
N#C/C(=C\c1cccc(O)c1)C(=O)N1CCCCC1,20,46,25,36,-79,5,x,x
O=[N+]([O-])c1ccccc1C1Nc2cccc3cccc(c23)N1,24,49,57*,85*,19,-9,76*,69*
CC1CCN(C(=S)SCc2nc(N)nc(Nc3ccccc3)n2)CC1,21,42,43*,41*,12,12,19,34*
COc1ccccc1N1CCN(C(=O)c2sc3nc(-c4ccc(F)cc4)cn3c2C)CC1,23,43,40,66*,43,-38,58*,51*
Fc1ccc(N2CCN(c3nc(CN4CCOCC4)nc4scc(-c5ccccc5)c34)CC2)cc1,-5,49,40*,55*,16,-9,34*,34*
Cc1ccc(Oc2nnc(-c3ccccc3)c3ccccc23)cc1,25,41,41*,51*,4,11,41*,50*
N/C(=N\OC(=O)N1CCOCC1)c1ccc(Br)cc1,19,37,50*,60*,-5,-4,61*,41*
CCN(CC)c1ccc(-n2cc3c(=O)n(C)c(=O)n(C)c3c2)cc1,25,50,46*,40*,18,2,31*,-3
CCn1ncc(Br)c1C(=O)NC1CCCCCCC1,-1,14,-10,-10,4,27,x,x
COc1cc(NC(=O)[C@H]2CCCN2S(=O)(=O)c2cccc3cccnc23)cc(OC)c1OC,-1,5,-1,-17,x,-10,x,x
O=C(Cn1c2ccc(F)cc2c2nc3n(c(=O)c21)CCS3)Nc1ccccc1F,0,17,52*,51*,-6,x,44*,42*
CC(=O)Nc1ccc(S(=O)(=O)NNc2cccc(C)c2)cc1,10,17,-6,10,7,12,x,x
Nc1nc(SCc2ccc(Cl)cc2Cl)c2ncn(C3OC(CO)C(O)C3O)c2n1 (centres undefined),x,x,x,x,x,-7,x,x
O=[N+]([O-])c1ccc(S(=O)(=O)c2cccc(C(F)(F)F)c2)nc1,-12,46,75*,75*,x,81*,74*,66*
Cc1ccc(C)n1N1C(=O)/C(=C\c2ccc(Cl)cc2)SC1=S,-4,7,63*,69*,3,13,61*,64*
O=C(/C=C/c1ccccc1[N+](=O)[O-])c1ccc(F)cc1,0,45,43*,47*,4,3,44*,26
Cc1ccc(OCC(=O)NCCNC(=O)c2cnccn2)cc1,-4,1,10,-2,-2,10,x,x
SMILES,NLRP3 yeast inh,tim23-1 inh,TIM10 inh,tim10-1 inh,NALP1 yeast inh,PfHsp90 yeast 2,tim10-1 confirm,tim10 confirm
C=CCn1cccc(C(=O)Nc2ccc(SC)cc2)c1=O,30,39,5,28,17,-5,x,x
Cc1cccc(N2CCN(C(=O)c3ccc(Cl)c(S(=O)(=O)NCc4ccco4)c3)CC2)c1C,11,44,50*,45*,-4,3,39*,40*
N/C(=N\OC(=O)c1ccccc1Br)c1ccc([N+](=O)[O-])cc1,18,15,26,27,-8,-36,x,x
CC(C)c1nnc(NC(=O)c2nc(S(=O)(=O)Cc3ccccc3)ncc2Cl)s1,6,9,4,-5,-24,-8,x,x
CN1CCN(C(=O)OCCOCCOC(=O)N2CCN(C)CC2)CC1,x,x,x,x,x,0,x,x
Cc1nn(C(C)(C)C)c(OC(=O)c2ccc(Br)o2)c1Sc1ccccc1,-2,43,41*,41*,6,10,36*,36*
CCOC(=O)C1CCCN(C(=O)c2ccc(-c3ccc([N+](=O)[O-])cc3)o2)C1 (centres undefined),9,46,46*,58*,x,14,66*,58*
CCc1nn(CC(=O)NCCc2ccc(OC)cc2OC)c(=O)c2cc3occc3n12,4,17,-10,27,14,-15,x,x
CC1(C2CCC3(C)OC3C2)CO1 (centres undefined),x,x,x,x,x,-3,x,x
CCc1ccc(S(=O)(=O)/N=C2\C=C(Nc3ccc(O)cc3)C(=O)c3ccccc32)cc1,44,43,61*,64*,18,-18,70*,93*
S=c1[nH]nc(COc2ccccc2)n1/N=C/c1ccc(Br)s1,35,43,46*,47*,-3,-20,34*,49*
Cc1cc(N2C(=O)C=CC2=O)c([N+](=O)[O-])cc1C,-25,4,83*,95*,64*,117*,93*,95*
COc1cc(/C=N/N(C)c2ccccc2)cc(Cl)c1O,1,38,40*,48*,1,-30,16,20
Cc1onc(-c2ccccc2)c1-c1nnc(CN2CCN(S(=O)(=O)c3ccccc3F)CC2)o1,20,22,10,2,x,15,x,x
COc1ccc2cc(CCNC(=O)c3cc4ccccc4o3)c(=O)[nH]c2c1,21,-35,12,-32,-4,-20,x,x
Cn1c(N2CCOCC2)c(/C=N/OC(=O)c2cccnc2Cl)c2ccccc21,x,x,x,x,13,-11,x,x
